According to PubChem BioAssay:

These compounds were tested on XIP peptide (Xip251-270) (assay: small-molecule binders of XIP peptide, primary screen, biochemical, small-molecule microarray, fluorescence 635/667 nm, 0.5 µg/mL protein (AID 1183)). Settings: small-molecule microarray binding, fluorescence 635 nm; higher = more signal.

Q: For COc1cccc([C@@H]2Oc3ccc(Br)cc3C(=O)[C@H]2O)c1, which composite z-score is on record?
A: 0.181

Q: With CO[C@@H]1COC(=O)CC=C[C@@H](C)[C@@H]2C=C[C@@H](O)[C@@H](COC(=O)CC=C[C@H]1C)O2 as the compound, how does the composite z-score read?
A: -0.317

Q: Which composite z-score does the source give for O=C1C2=CC[C@H]3C(=O)N(Cc4ccc5c(c4)OCO5)C(=O)[C@H]3[C@H]2[C@H](O)[C@@H]2O[C@H]12 here?
A: 0.0823

Q: CCOC(=O)[C@H](Cc1ccccc1)NC(=O)CCC1CC(OC(=O)NCc2ccc3c(c2)OCO3)CC2(CCCC(COC(=O)NCc3cccc(C(F)(F)F)c3)O2)O1 (stereo partly specified) was tested. Which composite z-score did it give?
A: 0.109

Q: How did the composite z-score turn out when CO[C@@H]1COC(=O)CCC[C@@H](C)[C@H](OC)COC(=O)CCC[C@H]1C was run?
A: 0.201

Q: With C[C@@H]1C=CCC(=O)OC[C@H](C)C(=O)OC[C@H]2O[C@H]1C=C[C@H]2O as the compound, how does the composite z-score read?
A: 0.756

Q: With CC(C)CON=C1[C@H]2CCn3c(=O)n(-c4ccccc4)c(=O)n3[C@H]2[C@H](O)[C@@H]2O[C@H]12 as the compound, how does the composite z-score read?
A: 0.263

Q: For O=C1[C@H]2[C@H]3[C@H](O)[C@H](O)CC(=NO[C@@H]4O[C@H](CO)[C@@H](O)[C@H](O)[C@H]4O)[C@H]3CC[C@H]2C(=O)N1Cc1ccccc1, which composite z-score is on record?
A: 0.588

Q: With CCN1C(=O)[C@H]2[C@H]3[C@H](O)[C@H](O)CC(=NOCC=C(C)CCC=C(C)C)[C@H]3CC[C@H]2C1=O as the compound, how does the composite z-score read?
A: 0.762

Q: How did the composite z-score turn out when CC(CCC(=O)OC[C@H]1O[C@H](C#Cc2ccccc2)C=C[C@@H]1Oc1ccc(C)cc1)=NOC[C@@H](O)COCc1ccco1 was run?
A: -0.205

Q: With CCN1C(=O)[C@H]2[C@H]3[C@H](O)[C@H](O)CC(=NO[C@@H]4O[C@H](CO)[C@@H](O)[C@H](O)[C@H]4O)[C@@H]3CC[C@H]2C1=O as the compound, how does the composite z-score read?
A: -0.321
